The record followed here is PubChem BioAssay (EPA / NIEHS).

“And” between values parts separate entries of the source, which are not always exact repeats. Equal entries are not always repeated. A structure can be active in one record and inactive in another. The source made the active and inactive calls. How the source made its calls: active means hit-call score of the fitted dose curve at least 0.9, where 1 is the maximum; inactive means score below 0.9.

Read-out in assay [1]: Interferon-gamma inducible Protein 10 (IP10), CXCL10 (gene 3627)
The assay can be described thus: BSK_hDFCGF_IP10: BioMAP Diversity Plus: hDFCGF Assay for Interferon-gamma inducible Protein 10 (IP10) Biomarker Activity (AID 2283053). The conditions noted are these: primary human foreskin fibroblasts; actives raise or lower the signal. The method, boiled down: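 Human foreskin fibroblast primary cells (hDFCGF system) were dosed with chemical and assayed at 24 h; IP-10 measured by ELISA. Activity fitted bidirectionally relative to DMSO negative control as baseline.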

Read-out in assay [2]: Urokinase-type plasminogen activator receptor (uPAR), PLAUR (gene 5329)
The experiment in a line: BSK_CASM3C_uPAR: BioMAP Diversity Plus: CASM3C Assay for Urokinase-type plasminogen activator receptor (uPAR) Biomarker Activity (AID 2283054).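 Further: cell-surface uPAR protein level quantified by ELISA.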 The conditions noted are these: primary human coronary artery smooth muscle cells; actives raise or lower the signal.

Read-out in assay [3]: Vascular cell adhesion molecule 1 (VCAM1), VCAM1 (gene 7412)
The experiment in a line: BSK_CASM3C_VCAM1: BioMAP Diversity Plus: CASM3C Assay for Vascular cell adhesion molecule 1 (VCAM1) Biomarker Activity (AID 2283055).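 Further: VCAM-1 protein level quantified by ELISA on the cells.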 Conditions: primary human coronary artery smooth muscle cells; actives raise or lower the signal.

Read-out in assay [4]: Collagen III, COL3A1 (gene 1281)
The assay can be described thus: BSK_hDFCGF_CollagenIII: BioMAP Diversity Plus: hDFCGF Assay for Collagen III Biomarker Activity (AID 2283056). The conditions noted are these: primary human foreskin fibroblasts; actives raise or lower the signal. Put shortly: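 hDFCGF primary human dermal fibroblasts; 24 h chemical exposure; collagen III by ELISA; bidirectional curve fit vs DMSO baseline (gain or loss of signal).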

Read-out in assay [5]: Epidermal growth factor receptor (EGFR), EGFR (gene 1956)
The assay can be described thus: BSK_hDFCGF_EGFR: BioMAP Diversity Plus: hDFCGF Assay for Epidermal growth factor receptor (EGFR) Biomarker Activity (AID 2283057). The conditions noted are these: primary human foreskin fibroblasts; actives raise or lower the signal. The method, boiled down: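 Primary human foreskin fibroblasts were exposed to compound for 24 h, after which cell-surface EGFR was quantified by ELISA. Activity was fitted bidirectionally against the DMSO negative control as baseline.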

Read-out in assay [6]: Interleukin-8 (IL8), CXCL8 (gene 3576)
The assay can be described thus: BSK_hDFCGF_IL8: BioMAP Diversity Plus: hDFCGF Assay for Interleukin-8 (IL8) Biomarker Activity (AID 2283058). Conditions: primary human foreskin fibroblasts; actives raise or lower the signal. Put shortly:
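ELISA read-out of IL-8 from primary human foreskin fibroblast cultures taken 24 h after dosing; values are bidirectional fits relative to DMSO vehicle.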

A short description of assay [7]: BSK_hDFCGF_Proliferation: Cell Proliferation Assessment in the BioMAP Diversity Plus: hDFCGF Assay (AID 2283059).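 Further: curves fitted for both rise and fall of signal versus DMSO baseline.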 The conditions noted are these: primary human foreskin fibroblasts. The method, boiled down: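 This proliferation readout used SRB total-protein staining of human foreskin fibroblasts […], normalized to DMSO with bidirectional curve fitting.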

Read-out in assay [8]: Macrophage colony-stimulating factor (MCSF), CSF1 (gene 1435)
The experiment in a line: BSK_hDFCGF_MCSF: BioMAP Diversity Plus: hDFCGF Assay for Macrophage colony-stimulating factor (MCSF) Biomarker Activity (AID 2283060). The conditions noted are these: primary human foreskin fibroblasts; actives raise or lower the signal. Put shortly: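 ELISA read-out of M-CSF in human dermal foreskin fibroblast cultures, 24 h after chemical dosing; gain or loss of signal fitted bidirectionally relative to DMSO baseline.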

The nature of assay [9]: BSK_hDFCGF_SRB: Viability Assessment in the BioMAP Diversity Plus: hDFCGF Assay (AID 2283061).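 Further: cells exposed to compound for 24 h before the read.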 Conditions: primary human foreskin fibroblasts. The method, boiled down:
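Primary human foreskin fibroblasts; 24 h post-dose; fixed 10% TCA, stained 0.1% SRB, A560 read; total protein as overt cytotoxicity measure; curves fit bidirectionally vs DMSO control.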

Read-out in assay [10]: TIMP metallopeptidase inhibitor 1 (TIMP1), TIMP1 (gene 7076)
The assay can be described thus: BSK_hDFCGF_TIMP1: BioMAP Diversity Plus: hDFCGF Assay for TIMP metallopeptidase inhibitor 1 (TIMP1) Biomarker Activity (AID 2283062). The conditions noted are these: primary human foreskin fibroblasts; actives raise or lower the signal. The method, boiled down:
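ELISA readout of TIMP-1 from human dermal foreskin fibroblast cultures 24 h post-dosing. Curves were fitted in both directions against DMSO baseline, with SRB total-protein staining in parallel cultures as a cytotoxicity check.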

Read-out in assay [11]: Monokine induced gamma interferon (MIG), CXCL9 (gene 4283)
The experiment in a line: BSK_hDFCGF_MIG: BioMAP Diversity Plus: hDFCGF Assay for Monokine induced gamma interferon (MIG) Biomarker Activity (AID 2283063). Conditions: primary human foreskin fibroblasts; actives raise or lower the signal. Put shortly: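 Fibroblasts (human foreskin, primary) dosed, 24 h, MIG by ELISA; fit bidirectional vs DMSO.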

Read-out in assay [12]: Matrix Metallopeptidase 1 (MMP1), MMP1 (gene 4312)
The experiment in a line: BSK_hDFCGF_MMP1: BioMAP Diversity Plus: hDFCGF Assay for Matrix Metallopeptidase 1 (MMP1) Biomarker Activity (AID 2283064). Conditions: primary human foreskin fibroblasts; actives raise or lower the signal. Put shortly:
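Primary human foreskin fibroblasts exposed to chemicals for 24 h; MMP1 measured by ELISA. Cytotoxicity tracked by SRB staining in parallel cultures; bidirectional fit relative to DMSO.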

Read-out in assay [13]: Vascular cell adhesion molecule 1 (VCAM1), VCAM1 (gene 7412)
The experiment in a line: BSK_hDFCGF_VCAM1: BioMAP Diversity Plus: hDFCGF Assay for Vascular cell adhesion molecule 1 (VCAM1) Biomarker Activity (AID 2283065).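 On AC50: VCAM-1 protein level quantified by ELISA after 24 h chemical exposure.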 The conditions noted are these: primary human foreskin fibroblasts; actives raise or lower the signal. Put shortly:
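ELISA read-out of VCAM-1 on human skin fibroblasts, 24 h post-dose; gain or loss of signal fitted bidirectionally against DMSO baseline.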

Read-out in assay [14]: Plasminogen activator inhibitor-1 (PAI1), SERPINE1 (gene 5054)
The experiment in a line: BSK_hDFCGF_PAI1: BioMAP Diversity Plus: hDFCGF Assay for Plasminogen activator inhibitor-1 (PAI1) Biomarker Activity (AID 2283066). The conditions noted are these: primary human foreskin fibroblasts; actives raise or lower the signal. Put shortly: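 Human foreskin fibroblasts in the hDFCGF system were dosed with compound for 24 h; PAI-1 was quantified by ELISA. Bidirectional curve fitting used DMSO as negative control and baseline.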

Read-out in assay [15]: Intercellular Adhesion Molecule 1 (ICAM1), ICAM1 (gene 3383)
The assay can be described thus: BSK_KF3CT_ICAM1: BioMAP Diversity Plus: KF3CT Assay for Intercellular Adhesion Molecule 1 (ICAM1) Biomarker Activity (AID 2283067). The conditions noted are these: primary human keratinocytes with fibroblasts; actives raise or lower the signal. The method, boiled down: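 ELISA readout of ICAM-1; KF3CT human skin co-culture (keratinocytes + foreskin fibroblasts), 24 h post-dose; gain/loss fit vs DMSO baseline.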

Read-out in assay [16]: Interferon-gamma inducible Protein 10 (IP10), CXCL10 (gene 3627)
The experiment in a line: BSK_KF3CT_IP10: BioMAP Diversity Plus: KF3CT Assay for Interferon-gamma inducible Protein 10 (IP10) Biomarker Activity (AID 2283068). The conditions noted are these: primary human keratinocytes with fibroblasts; actives raise or lower the signal. Put shortly:
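Signal is secreted/surface IP-10 by ELISA in a human primary skin co-culture of keratinocytes and foreskin fibroblasts, taken 24 h post-dosing; DMSO served as negative control.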

A short description of assay [17]: BSK_KF3CT_SRB: Viability Assessment in the BioMAP Diversity Plus: KF3CT Assay (AID 2283069).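 Further: total protein by sulforhodamine B staining as a cytotoxicity measure; read 24 h after compound addition.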 Conditions: primary human keratinocytes with fibroblasts. The method, boiled down: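 Human keratinocyte and foreskin fibroblast co-culture exposed to chemical for 24 h. Total protein measured in parallel cultures by 0.1% sulforhodamine B staining after 10% TCA fixation, read at 560 nm; bidirectional fit relative to DMSO.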

Read-out in assay [18]: Interleukin-1 alpha (IL1a), IL1A (gene 3552)
The experiment in a line: BSK_KF3CT_IL1a: BioMAP Diversity Plus: KF3CT Assay for Interleukin-1 alpha (IL1a) Biomarker Activity (AID 2283070). Conditions: primary human keratinocytes with fibroblasts; actives raise or lower the signal. The method, boiled down: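 Primary human keratinocyte plus foreskin fibroblast co-culture, dosed and measured at 24 h in 96-well plates. IL-1a level quantified by ELISA; bidirectional fit relative to DMSO.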

Read-out in assay [19]: TIMP metallopeptidase inhibitor 2 (TIMP2), TIMP2 (gene 7077)
The assay can be described thus: BSK_KF3CT_TIMP2: BioMAP Diversity Plus: KF3CT Assay for TIMP metallopeptidase inhibitor 2 (TIMP2) Biomarker Activity (AID 2283071). Conditions: primary human keratinocytes with fibroblasts; actives raise or lower the signal. Put shortly: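 Human primary keratinocyte/foreskin fibroblast co-culture dosed with chemical and sampled at 24 h. TIMP-2 levels quantified by ELISA; bidirectional fitting against DMSO negative control as baseline.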

Read-out in assay [20]: Transforming growth factor beta 1 (TGFb1), TGFB1 (gene 7040)
The assay can be described thus: BSK_KF3CT_TGFb1: BioMAP Diversity Plus: KF3CT Assay for Transforming growth factor beta 1 (TGFb1) Biomarker Activity (AID 2283072). Conditions: primary human keratinocytes with fibroblasts; actives raise or lower the signal. The method, boiled down:
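Human keratinocyte plus foreskin fibroblast primary co-culture, dosed with chemical for 24 h. TGF-b1 quantified by ELISA. Activity fitted bidirectionally against DMSO negative control as baseline.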

The term AC50 denotes the concentration at which the activity in the assay is half-maximal. For the compound `CC(=O)Nc1ccccc1O`, the outcome in [1], in assay [3], in assay [4], in [5], in [6] and in [7] was inactive. Further, the result in assay [8], in assay [9], in assay [10], in assay [11], in assay [12] and in assay [13] was inactive. The result in assay [14], in assay [15], in assay [16], in [17], in assay [18] and in [19] was inactive. Also, the outcome in assay [20] was inactive. For the same compound, the AC50 in [2] was 0.124 µM (active).

On to `NCCNCCN`, for which the result in assay [1], in assay [2], in [3], in [5], in [6] and in assay [7] was inactive. The result in assay [8], in [9], in [10], in assay [11], in [12] and in assay [13] was inactive. For the same compound, the outcome in assay [14], in assay [15], in assay [16], in assay [17], in assay [18] and in assay [19] was inactive.

Consider `CC(=O)/C=C/C1=C(C)CCCC1(C)C`, for which the outcome in [1], in assay [2], in assay [5], in assay [6], in assay [7] and in assay [8] was inactive. The outcome in assay [9], in assay [10], in [11], in [12], in [13] and in [14] was inactive. Moreover, the outcome in assay [15], in assay [16], in assay [17], in assay [18], in assay [19] and in assay [20] was inactive. In addition, the AC50 in [3] is 0.016 µM (active).

As for `C#C[C@]1(O)CC[C@H]2[C@@H]3CCC4=Cc5oncc5C[C@]4(C)[C@H]3CC[C@@]21C`, the result in assay [1], in assay [2], in assay [4], in assay [5], in assay [6] and in assay [7] was inactive. For the same compound, the outcome in assay [8], in assay [9], in assay [10], in [11], in assay [12] and in assay [14] was inactive. The outcome in assay [15], in assay [16], in [17], in assay [18] and in assay [20] was inactive. The results for the AC50 in [3], in [13] and in [19] were 25 µM (active), 20 µM (active) and 3.28 µM (active), respectively.

For `O=P(c1ccccc1)(c1ccccc1)c1ccccc1`, the result in assay [1], in [2], in assay [3], in assay [4], in [5] and in assay [6] was inactive. Besides, the outcome in [7], in [8], in assay [9], in [10], in [11] and in assay [12] was inactive. The outcome in assay [13], in [14], in [15], in assay [16], in assay [17] and in [18] was inactive. Moreover, the result in assay [19] and in assay [20] was inactive.

Consider `Nc1cc([N+](=O)[O-])ccc1O`, for which the result in assay [1], in assay [2], in assay [3], in [5], in [6] and in [8] was inactive. Moreover, the outcome in [10], in assay [11], in assay [12], in assay [13], in [14] and in assay [15] was inactive. Moreover, the result in assay [16], in assay [17], in [18] and in [19] was inactive. Also, the AC50 is 20 µM (active) and 10.8 µM (active) in assay [7]; 1.16 µM (active) and 826 nM (active) in [9]; 1.88 µM (active) in assay [11].
